# Measured values as given in PubChem BioAssay (NCATS).
# Results filed as inconclusive are left out. Unmarked numbers belong to inactive results. Activity calls are given as the source filed them. Calls come from the whole dose curve.
# Assay: Primary qHTS for Huh7 cytotoxicity: counterscreen for inhibitors of MERS-S pseudotyped particle cell entry (AID 1479147)
# Settings: cell viability read-out; series mostly up to 57.1 µM; activity change, negative = cytotoxicity: at the top concentration
# % is set by controls: 0 for no effect and ±100 for the full control effect.
SMILES,outcome,"activity change, negative = cytotoxicity [%]"
COc1ccnc2c1CCCCC2S(=O)c1nc2ccccc2[nH]1 (stereo not drawn),inactive,
N#C/C(=C1/SC[C@@H](c2ccc(Cl)cc2Cl)S1)n1ccnc1,,-1.94
CC1CC(=O)NN=C1c1ccc(NCC(C)(C)NCC(O)COc2cc(Cl)ccc2C#N)cc1 (stereo not drawn),,0.374
CC1(C)CCC(C)(C)c2cc(NC(=O)c3ccc(C(=O)O)cc3)ccc21,,-8.09
O=C1CC2(CCCC2)CC(=O)N1CCCCN1CCN(c2ncccn2)CC1,inactive,
C=C1C[C@H]2[C@@H]3C=C(C)C4=CC(=O)CC[C@]4(C)[C@H]3CC[C@]2(C)[C@@]1(OC(C)=O)C(C)=O,inactive,
O=C(OCC(O)CO)c1ccccc1Nc1ccnc2c(C(F)(F)F)cccc12 (stereo not drawn),inactive,
Clc1ccc(C(Cn2ccnc2)OCc2ccsc2Cl)c(Cl)c1 (stereo not drawn),,-19
CCCC(=O)O[C@]1(C(=O)CC)CC[C@H]2[C@@H]3CCC4=CC(=O)CC[C@]4(C)[C@H]3[C@@H](O)C[C@@]21C,inactive,
CCCCc1cc2ccccc2c(OCCN(C)C)n1,,-19
O[C@@H](COc1cccc2ncccc12)CN1CCN(C2c3ccccc3[C@@H]3[C@H](c4ccccc42)C3(F)F)CC1 (stereo partly drawn),inactive,
O=C(c1ccc(F)cc1)C1CCN(CCn2c(=O)[nH]c3ccccc3c2=O)CC1,,-23.3
CN(C)CCOC1=Cc2ccccc2Sc2ccc(Cl)cc21,,-18.2
Cc1ccc(Cl)c(OCC(O)CNC(C)(C)C)c1 (stereo not drawn),,-8.18
CCOCCn1c(N2CCCN(C)CC2)nc2ccccc21,inactive,
CCCCC(CC)COC(=O)C(C#N)=C(c1ccccc1)c1ccccc1 (stereo not drawn),inactive,
COc1ccccc1OC(=O)Oc1ccccc1OC,inactive,
C#C[C@]1(O)CC[C@H]2[C@@H]3CCC4=CC(=O)CCC4=C3C=C[C@@]21CC,,-4.25
C#C[C@]1(OC(C)=O)CC[C@H]2[C@@H]3CCC4=C[C@@H](OC(C)=O)CC[C@@H]4[C@H]3CC[C@@]21C,,-10.2

SMILES,outcome,"activity change, negative = cytotoxicity [%]"
CN(C)[C@@H](CCOc1cccc2ccccc12)c1ccccc1,,-6.31
COc1ccc2c(c1)c(CC(=O)O)c(C)n2C(=O)c1ccc(Cl)cc1,inactive,
CN1CCC(=C2c3ccccc3CCc3sccc32)CC1,inactive,
O=C1OC(c2ccc(O)cc2)(c2ccc(O)cc2)c2ccccc21,,2.91
CCCCCCCCCCCCCCCCCCOCC(O)CO (stereo not drawn),,-4.01
CCCCNc1ccc(C(=O)OCCN(CC)CC)cc1,,-7.9
COc1ccc(CN2CCN(C(c3ccc(F)cc3)c3ccc(F)cc3)CC2)c(OC)c1OC,,-26
CN1CCC(=C2c3ccccc3CCc3cccnc32)CC1,,-5.23
CN(C)CCOC(c1ccccc1)c1ccc(Br)cc1 (stereo not drawn),,-6.68
C[C@H](O)C(=O)Nc1c(I)c(C(=O)NC(CO)CO)c(I)c(C(=O)NC(CO)CO)c1I,inactive,
CCn1c(=O)c2c(nc(C=Cc3ccc(OC)c(OC)c3)n2C)n(CC)c1=O,,-5.24
COC(=O)C1=C(C)NC(C)=C(C(=O)OC(C)(C)CN(C)CCC(c2ccccc2)c2ccccc2)C1c1cccc([N+](=O)[O-])c1 (stereo not drawn),,-10.3
OC(CCCN1CCCCC1)(c1ccccc1)c1ccccc1,,3.41
Nc1ccn([C@H]2CC[C@@H](CO)O2)c(=O)n1,inactive,
NS(=O)(=O)c1cc2c(cc1Cl)NCNS2(=O)=O,,2.49
Cc1ccc(N(CC2=NCCN2)c2cccc(O)c2)cc1,,-1.19
CCCCNc1ccc(C(=O)OCCN(C)C)cc1,,0.244
c1ccc(CNCCNCc2ccccc2)cc1,,-0.821
CN1CCC(OC(c2ccccc2)c2ccccc2)CC1,,-9.22
